Bioassay records from PubChem BioAssay.
gsp agonist: qHTS for Agonist of gsp, the Etiologic Mutation Responsible for Fibrous Dysplasia/McCune-Albright Syndrome: qHTS | gsp mutant cells, cAMP HTRF, 30 min | Potency, µM (doses to about 76.9 µM), for inactives: top-dose activation (cAMP increase), actives largely listed as activators | 340,000 compounds, 0.13% hits | AID 624287, 2012; active = well fitted activation curve with a large enough effect; inconclusive = small, poorly fitted or top-dose-only effect, or another doubt; inactive = no such curve, though single readings can be large or run the other way; cell line not stated here;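 note: phosphodiesterase inhibitor Ro 20-1724 added with compounds to block cAMP breakdown; potency is the fitted concentration of half-maximal effect; nearly all actives have a fitted effect of over 60% in size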
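Cells in DMEM/10% FBS with G418 were pretreated with compounds in DMSO plus […] (300 uM stock) for 30 min at 37C. cAMP was measured by HTRF (cAMP-d2 plus anti-cAMP antibody-K) after 30 min at room temperature.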
a7 integrin act: qHTS for Activators of Integrin-Mediated Alleviation for Muscular Dystrophy; alpha7betagal myoblasts, beta-gal FDG fluorescence, 48 h; Potency, µM (doses to about 38.3 µM), without a hit: top-dose activation, actives largely listed as activators; 350,000 compounds, 0.064% hits; AID 624291, 2012;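 note: potency is the fitted concentration of half-maximal effect; 100% = response of the positive control SU9516; nearly all actives have a fitted effect of over 60% in size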
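alpha7betagal+/- myoblasts (passage 13, 250/well) treated 48 h at 37C with compounds at 1:260 dilution of DMSO stock. Lysed, then beta-galactosidase activity read as FDG fluorescence (ex 480/em 540) after 30 min, with pre-read for autofluorescence.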
gsp antagonist: qHTS for Antagonists of gsp, the Etiologic Mutation Responsible for Fibrous Dysplasia/McCune-Albright Syndrome: qHTS. gsp-mutant cells, cAMP HTRF, 30 min. Potency, µM (top dose mostly 76.9 µM), for inactives: top-dose activity change, negative = inhibition, most hits filed as inhibitors. AID 624288, 2012. 340,000 compounds, 0.4% hits; calls by dose curve; cell line not stated here;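 note: intracellular cAMP measured with PDE inhibitor Ro 20-1724 present during compound exposure; potency is the fitted concentration of half-maximal effect; % is set by controls: 0 for no effect and ±100 for the full control effect; nearly all actives have a fitted effect of over 65% in size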
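Cells in G418 medium, seeded 16-24 h, 37C; buffer exchange to DPBS + 1 mM CaCl2, 0.5 mM MgCl2, 0.05% BSA; cpds in DMSO + […] (300 uM stock), 30 min 37C; HTRF cAMP detection.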
RXFP1 antagonist: qHTS Assay for Antagonists of the Relaxin Receptor RXFP1; HEK293-RXFP1, relaxin-stimulated cAMP HTRF, 30 min; hits give low values; activity change, negative = inhibition, % at 57.5 µM; 350,000 compounds, 0.59% hits;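 active = activity change of -60% or lower, but not beyond a set lower limit; inconclusive = change between -60% and -40%, or beyond the set limit; inactive = change above -40%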; note: % is set by controls: 0 for no effect and ±100 for the full control effect
ASM inhibitor: Inhibitors of Secretory Acid Sphingomyelinase (S-ASM): qHTS. AID 504937, 2011. Potency, µM (doses to about 57.5 µM), without a hit: at the top dose activity change, negative = inhibition, hits mostly inhibitors. placental ASM, HMU-PC fluorogenic substrate, 60 min. 340,000 compounds, 0.006% hits; note: potency is the fitted concentration of half-maximal effect
Target sequence (P17405 47-631 limits assumed): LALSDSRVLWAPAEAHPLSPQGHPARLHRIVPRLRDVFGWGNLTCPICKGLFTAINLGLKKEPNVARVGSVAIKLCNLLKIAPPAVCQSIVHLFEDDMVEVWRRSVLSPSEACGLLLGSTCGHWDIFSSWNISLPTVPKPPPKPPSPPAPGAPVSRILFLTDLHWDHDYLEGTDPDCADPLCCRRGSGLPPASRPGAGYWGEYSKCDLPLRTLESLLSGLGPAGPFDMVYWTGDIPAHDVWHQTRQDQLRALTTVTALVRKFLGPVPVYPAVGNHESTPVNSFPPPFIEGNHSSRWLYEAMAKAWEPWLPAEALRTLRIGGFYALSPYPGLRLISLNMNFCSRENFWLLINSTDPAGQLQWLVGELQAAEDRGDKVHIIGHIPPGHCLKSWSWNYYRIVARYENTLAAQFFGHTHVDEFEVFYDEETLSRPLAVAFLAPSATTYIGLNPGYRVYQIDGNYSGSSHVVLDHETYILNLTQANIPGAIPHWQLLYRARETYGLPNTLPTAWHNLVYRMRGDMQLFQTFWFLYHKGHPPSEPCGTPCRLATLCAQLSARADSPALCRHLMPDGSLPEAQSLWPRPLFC
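Human placenta-derived ASM enzyme was preincubated with compound for 10 minutes at room temperature, then given fluorogenic substrate HMU-PC0 (9 uM final) for 60 minutes at 37 °C; a pH 10 stop preceded fluorescence reading at Ex 386/Em 447 nm.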
RXFP1 agonist: qHTS Assay for Agonists of the Relaxin Receptor RXFP1 | HEK293T-RXFP1 cAMP TR-FRET, 30 min; response scale: percent of porcine relaxin response, buffer zero | 370,000 compounds, 0.3% hits | Relaxin receptor 1 (Homo sapiens), Q9HBX9 | Potency, µM (highest dose often 57.5 µM), for inactives: at the top dose activation, hits mostly activators; note: potency is the fitted concentration of half-maximal effect; % is set by controls: 0 for no effect and ±100 for the full control effect; nearly all actives have a fitted effect of over 60% in size
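cAMP rise read by TR-FRET after 30 min, 37C compound exposure (up to 58 uM) in RXFP1-transfected HEK293 cells with Ro 20174 present. EC50 from Hill-equation fits, with 29 nM porcine relaxin as 100% and buffer as basal.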
The depositor's hits bear a star; ? = inconclusive; nt = no result shown; [ ] = dose if it differs, or a comment. Only some compounds are listed: those with a hit (about 1.1% of all), similar ones and a draw of the others. Unless noted, calls come from the whole dose curve; as a rule, active = well fitted curve in the direction sought with a large enough effect; inconclusive = small, poorly fitted or top-dose-only effect, or another doubt; inactive = no such curve, though single readings can be large; an effect the other way counts as inactive or inconclusive.

SMILES	gsp agonist	a7 integrin act	gsp antagonist	RXFP1 antagonist	ASM inhibitor	RXFP1 agonist
O=c1[nH]c(=O)n(Cc2ccccc2)c2c1C(C(F)(F)F)(C(F)(F)F)N=C(c1ccco1)N2	-4.6%	24.7%	35.5µM*	7.5	1.4%	3.5%
O=C(Nc1ccc([N+](=O)[O-])cc1Cl)c1cc(Cl)ccc1O	nt	nt	2µM*	-24.5	-2.6%	1.4%
CCOC(=O)C[C@H]1c2ccc(C(F)(F)F)cc2S(=O)(=O)N1c1cccc(OC)c1	-28.7%	2.0%	-11.8%	nt	-7.9%	nt
CCOc1ccc(S(=O)(=O)N2CCCC(C(=O)NCc3ccncc3)C2)cc1 (centres undefined)	?	35.1%	-7.1%	-8.1	0.5%	3.7%
CCCC(=O)Nc1ccccc1NC(=O)c1ccc(OC)cc1	7.5%[15.4 µM]	-3.7%	8.8%	1.1	0.3%	3.7%
Cc1ccnc(NS(=O)(=O)c2ccc(N3C(=O)c4ccccc4C3=O)cc2)n1	25.1µM*	20.3%	8.8%	6.2	0.7%	?
O=C(O)c1ccc(COc2ccccc2C=C2C(=O)c3ccccc3C2=O)cc1	0.8%[15.4 µM]	-3.4%	-21.2%	-60.3*	2.6%	-0.7%
COc1ccc(/C(C)=N/Nc2ccc(C(=O)O)cc2)c(OC)c1	2.6%[15.4 µM]	-3.6%	3.9%	-13.8	-0.7%	9.0%
COc1ccc(N2C(=O)CCSC23C(=O)N(Cc2ccc(F)cc2)c2ccccc23)cc1 (centres undefined)	nt	nt	nt	-82.0*	nt	-0.4%
CCC(=O)N1CCN(c2ccnc3cc(Cl)ccc23)CC1	-31.2%[15.4 µM]	0.9%	-4.4%	-5.0	-1.0%	1.2%
COc1ccc(Nc2cc(C)c3cc(NC(=O)COc4cccc(C)c4)ccc3n2)cc1	nt	nt	nt	nt	nt	3.5%
O=C(NC(=S)Nc1ccccc1)c1cncc(C#Cc2ccccc2)c1	27.6%	18.7%	-9.8%	25.0	-7.5%	12.1%
COc1ccccc1N1CCN(Cc2cc(Br)c(O)c3ncccc23)CC1	27.0%	-34.0%	0.2%	-92.0*	-0.4%	-1.6%
CCOc1ccccc1C(=O)Nc1ccc(S(=O)(=O)Nc2cc(OC)nc(OC)n2)cc1	20µM*	0.0%	2.3%	-1.7	-12.2%	?
CCCC(=O)Nc1ccccc1NC(=O)c1ccc(OCC)cc1	0.0%	11.2µM*	27.0%	-5.2	1.9%	1.8%
CCOCCCNC(=O)c1cn(C)c2ccc(S(=O)(=O)N(C)C3CCCCC3)cc2c1=O	nt	nt	nt	nt	nt	-0.5%
CCOc1ccc(N(CC(=O)Nc2ccc3c(c2)OCO3)S(=O)(=O)c2ccccc2)cc1	nt	nt	nt	nt	nt	-1.3%
CCOc1ccc(-c2c(C(=O)N/N=C/c3c[nH]c4ccccc34)nnn2-c2nonc2N)cc1	?	-11.8%	25.1µM*	-9.5	-0.5%	-1.7%
O=C(NC(NNc1ccc([N+](=O)[O-])cc1)(C(F)(F)F)C(F)(F)F)c1ccccc1Cl	-87.5%	-40.9%	-30.3%	-10.0	?	5.8%
CCCc1nc(SCC(=O)c2ccccc2)c2c(=O)n(C)c(=O)n(C)c2n1	-51.7%	9.0%	35.5µM*	-23.3	?	3.4%
COc1ccc(N=C(C)C2=C(O)c3ccccc3C2=O)cc1	6.6%	0.0%	-55.4%	nt	-4.2%	-0.1%
CCCOC(=O)c1c(-c2ccccc2)c(-c2ccccc2)nn(C)c1=O	nt	nt	nt	-65.3*	nt	1.9%
CCC(Sc1nnc2c3ccccc3n(CC)c2n1)C(=O)Nc1ccc(NC(C)=O)cc1 (centres undefined)	nt	nt	nt	-2.0	nt	0.7%
O=C(Nc1ccc(C(=O)Oc2ccccc2)c(O)c1)c1ccco1	8.4%	-25.0%[7.66 µM]	35.5µM*	-2.1	-18.8%	0.4%
COc1cc2c(=O)c(C(=O)c3ccc(C)c(C)c3)cn(Cc3ccc(F)cc3)c2cc1OC	nt	nt	nt	-2.2	nt	-1.0%
Nc1c(C(=O)O)sc2nc(-c3ccccc3)c3c(c12)CCCC3	?	15.7%	-3.9%	1.9	6.4%	2.6%
